# In the library only some 7.9% were active in any assay of this set; here they are far more common.
# HT1080 IDH1KD tx = kills HT-1080 cells with IDH1 knockdown | Potency, µM (highest dose often 46.1 µM), without a hit: at the top dose activity, negative = toxicity, actives largely listed as cytotoxic | 360,000 tested, 2% active | HT-1080 IDH1 knockdown viability, ATP luminescence, 48 h;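 note: 0% = DMSO wells and -100% = cell-free medium wells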
#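 Assay cells: HT-1080 with IDH1 knockdown, 750 per well, RPMI/5% FBS. Exposure: 48 h at 37 °C following 2 h pre-incubation. Read: CellTiter-Glo luminescence; fitted concentration-response, curve class assigned.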
# KB-3-1 cytotox = kills parental KB-3-1 adenocarcinoma cells; Potency, µM (highest dose often 46.1 µM), most hits filed as cytotoxic; 400,000 tested, 1.4% active; KB-3-1 viability, CellTiter-Glo ATP luminescence, 72 h; AID 1347075; note: % is set by controls: 0 for no effect and ±100 for the full control effect; nearly all actives have a fitted effect of over 60% in size
#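 KB-3-1 cells, DMEM (no phenol red) + 10% FBS; compound by pin transfer, 72 h, 37 °C. Readout: CellTiter-Glo luminescence after 10 min. Data normalized, curve-fitted.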
# HT1080-NT tox = kills 2HG-producing HT-1080-NT fibrosarcoma cells. HT-1080-NT fibrosarcoma viability, CellTiter-Glo ATP luminescence, 48 h. AID 686970. 360,000 tested, 1.6% active. Potency, µM (highest dose often 46.1 µM), for the others: at the top dose activity, negative = less viability, most hits filed as cytotoxic;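 note: NT is the 2HG producing partner of a matched IDH1 knockdown line; 0% = DMSO-treated cells and -100% = media-only wells without cells; nearly all actives have a fitted effect of over 55% in size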
#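 A 48-hour cytotoxicity screen used HT-1080-NT cells plated 2 hours before compound delivery. ATP-based CellTiter-Glo luminescence measured viability, normalized to DMSO and no-cell controls.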
# SW480 rereplic = induces DNA re-replication in SW480 colon adenocarcinoma cells; SW480 DNA re-replication, Hoechst DNA content imaging, 48 h; Potency, µM (series often up to 46.1 µM), for the others: at the top dose re-replication activation, actives largely listed as activators; 340,000 tested, 1.8% active; note: % of control where 0% means no effect; nearly all actives have a fitted effect of over 55% in size
#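 250 cells/well; 23 nL cpd via pin tool; 48 hr, 37 C, 5% CO2; Hoechst 40 min; imager read of total nuclear intensity, ex 405/em 500-530 nm.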
# MCF10A rerep = induces DNA re-replication in MCF 10a normal breast cells; AID 624296; 350,000 tested, 2.9% active; MCF 10A DNA re-replication, Hoechst nuclear intensity, 48 h; Potency, µM (doses to about 46.1 µM), without a hit: at the highest dose activity, positive = re-replication, most hits filed as activators; note: % of control where 0% means no effect; nearly all actives have a fitted effect of over 50% in size
# KB-V1 cytotox = KB-V1 MDR subline cytotoxicity; KB-V1 MDR cells viability, CellTiter-Glo, 72 h; Potency, µM (top dose mostly 46.1 µM), actives largely listed as cytotoxic; AID 1347076; 400,000 tested, 3.4% active; note: % is set by controls: 0 for no effect and ±100 for the full control effect; nearly all actives have a fitted effect of over 60% in size
#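 Cytotoxicity toward P-gp-expressing KB-V1 cells was determined as loss of CellTiter-Glo luminescence after 72 h at 37 degrees C. Compounds were tested in quantitative HTS format across a concentration range, with curves fitted to normalized data.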
# The depositor's hits bear a star; i = inactive; ? = inconclusive; / = no result shown; ! = repeats disagree; [ ] = remark or other dose. Calls come from the whole dose curve; as a rule, active = well fitted curve in the direction sought with a large enough effect; inconclusive = small, poorly fitted or top-dose-only effect, or another doubt; inactive = no such curve, though single readings can be large; an effect the other way counts as inactive or inconclusive. Potency is the fitted concentration of half-maximal effect.
SMILES,HT1080 IDH1KD tx,KB-3-1 cytotox,HT1080-NT tox,SW480 rereplic,MCF10A rerep,KB-V1 cytotox
C#CC(=O)N(c1ccc(OC)c(OC)c1)C(C(=O)NC1CCCC1)c1cccs1 (stereo unspecified),0.58µM*,i,0.12µM*,?,?,i
COc1ccc2c(c1)CCC1=C2NC(=S)NC1c1ccc(N(C)C)cc1 (stereo unspecified),-24%,?,1%,12%,21µM*,?
Cc1noc(C)c1S(=O)(=O)N(C)C[C@@H]1OCc2cnnn2CCCC(=O)N([C@@H](C)CO)C[C@H]1C,-1%,i,1%,/,/,i
COc1c(C)cc(Br)cc1C(=O)O,1%,i,2%,-5%,-8%,?
CC1=CC(C)(C)N(C(=O)CSc2nnc(C)s2)c2ccc(C)cc21,7%,i,-4%,-1%,1%,?
CCCCNc1sc(S(=O)(=O)CC)nc1S(=O)(=O)c1ccc(C)cc1,/,i,/,/,/,i
CCOC(=O)C1=C(Nc2ccc(OC)cc2)C(N)=NC1=N,5.2µM*,?,2.3µM*,/,/,1.8µM*
CC(=O)Oc1ccccc1Cn1c(C)c(C(=O)NCc2ccc(Cl)c(Cl)c2)sc1=O,?,i,?,/,/,?
CS(=O)(=O)N1Cc2ccccc2CC1C(=O)O (stereo unspecified),-2%,i,0%,-4%,-1%,i
COc1ccc(/C=C2\CCc3ccccc3C2=O)cc1O,4.1µM*,3.7µM*,2.3µM*,0.52µM*,?,5.2µM*
O=C1c2ccccc2S(=O)(=O)c2cc(N3CCC4(CC3)OCCO4)ccc21,-4%,i,-12%,1%,?,7.3µM*
O=C1C(Cl)=C(NC(=O)c2ccccc2)C(=O)C(Cl)=C1NC(=O)c1ccccc1,8.2µM*,?,10µM*,?,27%,?
CCC(=O)Nc1c(C#N)c2nc3ccccc3nc2n1-c1ccccc1C,4%,i,8%,-1%,5%,i
Cc1cc(F)ccc1C(O)c1ncc(-c2ccc(Cl)cc2)[nH]1 (stereo unspecified),-23%,i,-20%,/,/,i
CCCC(C)C(=O)Nc1nc(C)c(-c2csc(Nc3ccc(Cl)cc3)n2)s1 (stereo unspecified),-8%,8.2µM*,0%,?,0%,i
CCOC(=O)C1=C(C)Nc2ccccc2N/C1=N\S(=O)(=O)c1cc(C(=O)O)ccc1Cl,0%,i,0%,-6%,4%,?
Cc1cccc(OCCSc2nc3ccc(NC(=O)COc4ccccc4F)cc3s2)c1,/,i,/,/,/,i
O=c1c2ccccc2c(-c2ccc(O)cc2)nn1-c1cccc(C(F)(F)F)c1,21µM*,?,?,?,?,13µM*
Cc1cc(NS(=O)(=O)c2ccc3c(c2)CCC(=O)N3)ccc1F,/,i,/,/,/,i
Cc1ccc(Nc2nc(N)nc(CC#N)n2)cc1,7.1µM*,i,13µM*,2%,?,i
CCN(CC)c1cc(C)c2cc(NC(=O)c3ccc(OC)c(OC)c3)ccc2n1,/,16µM*,/,/,/,i
CN[C@H]1[C@H](O)[C@@H](O[C@@H]2[C@H](O)[C@@H](O[C@H]3OC(CN)=CC[C@H]3N)[C@@H](N)C[C@H]2N)OC[C@@]1(C)O,/,/,/,4%[20.6 µM],3%[20.6 µM],/
CC1(C)Cc2cccc(OCC(=O)NCCc3ccc(S(N)(=O)=O)cc3)c2O1,-4%,i,1%,-6%,-4%,26µM*
COc1ccccc1NC(=O)Cc1noc(CSc2nnc(C)n2C)n1,1%,i,8%,2%,0.65µM*,i
